# Records with an inconclusive call do not appear. Active and inactive are the calls of the source. How the source made its calls, unless noted: active means hit-call score of the fitted dose curve at least 0.9, where 1 is the maximum; inconclusive means response in the unintended direction; inactive means score below 0.9.
# What was measured:
# [1] = molecular target: human Dopamine Transporter (DAT), SLC6A3 (gene 6531) (UniProt Q01959); experiment: NVS_TR_hDAT: NovaScreen (NVS) Transporter Assay for human Dopamine Transporter (DAT) (AID 2283374);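 further: activity means loss of bound radioligand signal relative to DMSO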
# human Dopamine Transporter (DAT), SLC6A3 (gene 6531), sequence (Q01959 whole entry, looked up): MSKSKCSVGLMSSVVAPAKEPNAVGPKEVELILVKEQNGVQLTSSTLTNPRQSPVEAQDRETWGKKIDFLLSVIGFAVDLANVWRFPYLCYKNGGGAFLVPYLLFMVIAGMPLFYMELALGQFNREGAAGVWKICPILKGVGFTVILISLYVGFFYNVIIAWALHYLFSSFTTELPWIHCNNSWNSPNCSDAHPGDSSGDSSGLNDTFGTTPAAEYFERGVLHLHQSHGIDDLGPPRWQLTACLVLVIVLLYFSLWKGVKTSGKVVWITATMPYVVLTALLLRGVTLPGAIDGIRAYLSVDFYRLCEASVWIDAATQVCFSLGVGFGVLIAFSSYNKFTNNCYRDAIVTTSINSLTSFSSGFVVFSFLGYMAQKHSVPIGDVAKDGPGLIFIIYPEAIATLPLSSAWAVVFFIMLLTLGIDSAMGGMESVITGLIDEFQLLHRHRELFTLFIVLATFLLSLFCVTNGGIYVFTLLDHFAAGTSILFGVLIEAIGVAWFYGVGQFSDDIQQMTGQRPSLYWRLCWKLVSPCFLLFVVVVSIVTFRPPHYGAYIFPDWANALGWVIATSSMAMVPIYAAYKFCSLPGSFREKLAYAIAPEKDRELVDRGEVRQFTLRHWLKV
# How it was run: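 Test chemicals were first screened in duplicate at 25 uM, with actives retested as concentration series. Displacement of a specific radioligand from cell-free human dopamine transporter was measured after 1 h by filtration and scintillation counting.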
# [2] = molecular target: Estrogen receptor beta (Homo sapiens) (UniProt Q92731); experiment: OT_ER_ERbERb_1440: Odyssey Thera (OT) 24-hour HEK293T Protein-Complementation Assay for Estrogen Receptor-beta/-beta Homodimer (AID 2283380);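 further: fluorescence gain from ER beta LBD homodimer complementation read by laser scanning cytometry; scored as signal increase over DMSO baseline for both agonists and antagonists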
# Estrogen receptor beta (Homo sapiens), sequence (Q92731 whole entry, looked up, the tested form may be a part): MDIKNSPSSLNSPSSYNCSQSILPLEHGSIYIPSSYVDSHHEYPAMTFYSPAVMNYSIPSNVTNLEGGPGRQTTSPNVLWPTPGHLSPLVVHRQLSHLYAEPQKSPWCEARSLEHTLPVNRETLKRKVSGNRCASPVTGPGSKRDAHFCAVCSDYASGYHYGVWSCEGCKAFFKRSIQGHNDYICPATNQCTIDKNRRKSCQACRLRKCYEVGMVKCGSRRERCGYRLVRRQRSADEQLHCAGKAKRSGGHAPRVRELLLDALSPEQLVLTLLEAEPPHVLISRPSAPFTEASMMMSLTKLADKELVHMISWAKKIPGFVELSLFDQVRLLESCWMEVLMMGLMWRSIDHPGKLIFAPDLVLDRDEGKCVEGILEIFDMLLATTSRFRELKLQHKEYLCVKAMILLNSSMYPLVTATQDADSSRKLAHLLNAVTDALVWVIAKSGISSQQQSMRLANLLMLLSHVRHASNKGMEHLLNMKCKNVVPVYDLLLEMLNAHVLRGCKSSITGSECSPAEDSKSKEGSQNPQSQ
# How it was run: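 Fluorescence increase, nuclear for agonists or whole-cell for antagonists, relative to DMSO vehicle, quantified by laser scanning cytometer after fixation and Draq5 staining. Readout from 24 h treatment of HEK293T cells carrying complementation-paired ER beta LBD (aa 310-547).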
# [3] = molecular target: Estrogen receptor (Homo sapiens) (UniProt P03372); experiment: OT_ERa_GFPERaERE_0480: Odyssey Thera (OT) 8-hour HeLa Transcription Induction Assay for Estrogen Receptor (AID 2283381; active means hit-call score of the fitted dose curve at least 0.9, where 1 is the maximum; inactive means score below 0.9)
# Estrogen receptor (Homo sapiens), sequence (P03372 whole entry, looked up): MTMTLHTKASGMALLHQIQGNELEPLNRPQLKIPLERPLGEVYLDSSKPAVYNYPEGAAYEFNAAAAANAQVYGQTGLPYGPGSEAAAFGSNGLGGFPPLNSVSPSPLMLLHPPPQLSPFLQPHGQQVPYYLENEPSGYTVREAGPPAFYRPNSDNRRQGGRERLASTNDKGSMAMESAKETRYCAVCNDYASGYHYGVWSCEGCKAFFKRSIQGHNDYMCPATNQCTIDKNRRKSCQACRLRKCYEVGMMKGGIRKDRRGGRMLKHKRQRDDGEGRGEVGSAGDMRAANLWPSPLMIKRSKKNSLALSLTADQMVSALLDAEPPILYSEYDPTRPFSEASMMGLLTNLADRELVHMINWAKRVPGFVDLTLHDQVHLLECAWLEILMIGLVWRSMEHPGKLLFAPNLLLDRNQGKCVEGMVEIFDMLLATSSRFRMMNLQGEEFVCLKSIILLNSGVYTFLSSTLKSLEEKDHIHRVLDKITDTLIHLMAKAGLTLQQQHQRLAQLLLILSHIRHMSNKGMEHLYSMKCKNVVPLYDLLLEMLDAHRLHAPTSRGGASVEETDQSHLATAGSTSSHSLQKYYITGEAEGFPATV
# How it was run: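 HeLa cells expressing GFP reporter under estrogen response element, imaged 8 h after dosing. GFP induction quantified by high-content fluorescence microscopy image analysis; gain of signal fitted versus DMSO.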
# [4] = molecular target: Estrogen receptor (Homo sapiens) (UniProt P03372); experiment: OT_ERa_GFPERaERE_0120: Odyssey Thera (OT) 2-hour HeLa Transcription Induction Assay for Estrogen Receptor (AID 2283382)
# How it was run: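 HeLa cells were dosed for 2 h, then GFP reporter induction was quantified by fluorescence microscopy with high-content image analysis. Gain of signal fitted against DMSO baseline.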
# [5] = molecular target: human Norepinephrine Transporter (NET), SLC6A2 (gene 6530) (UniProt P23975); experiment: NVS_TR_hNET: NovaScreen (NVS) Transporter Assay for human Norepinephrine Transporter (NET) (AID 2283377);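 further: cell-free membrane protein extracted from CHO cells expressing human NET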;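 on AC50: displacement of radioligand from human NET seen as loss of scintillation signal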
# human Norepinephrine Transporter (NET), SLC6A2 (gene 6530), sequence (P23975 whole entry, looked up): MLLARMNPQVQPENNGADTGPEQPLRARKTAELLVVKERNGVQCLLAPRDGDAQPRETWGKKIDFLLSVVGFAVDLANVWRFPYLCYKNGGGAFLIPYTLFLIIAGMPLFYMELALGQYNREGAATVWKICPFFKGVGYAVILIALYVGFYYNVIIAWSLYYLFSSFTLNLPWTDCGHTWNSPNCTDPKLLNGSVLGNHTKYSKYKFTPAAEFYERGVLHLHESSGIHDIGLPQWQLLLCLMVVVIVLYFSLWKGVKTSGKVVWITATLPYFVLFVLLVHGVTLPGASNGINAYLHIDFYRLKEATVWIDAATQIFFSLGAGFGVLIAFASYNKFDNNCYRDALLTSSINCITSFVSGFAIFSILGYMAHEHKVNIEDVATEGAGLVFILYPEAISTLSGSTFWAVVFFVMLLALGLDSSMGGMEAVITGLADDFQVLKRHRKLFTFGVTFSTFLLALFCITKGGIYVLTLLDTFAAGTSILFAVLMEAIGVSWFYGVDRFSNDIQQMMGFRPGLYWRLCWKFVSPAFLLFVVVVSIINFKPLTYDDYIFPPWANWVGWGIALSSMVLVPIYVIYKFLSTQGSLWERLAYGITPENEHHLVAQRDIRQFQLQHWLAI
# How it was run: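 Scintillation counts of filter-retained radioligand served as the readout, taken 1 h post-dosing in a cell-free CHO-derived system. Test chemicals ran first at 25 uM in duplicate; confirmed hits were retested across concentrations.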
# [6] = molecular target: human Serotonin Transporter (SERT), SLC6A4 (gene 6532) (UniProt P31645); experiment: NVS_TR_hSERT: NovaScreen (NVS) Transporter Assay for human Serotonin Transporter (SERT) (AID 2283372)
# human Serotonin Transporter (SERT), SLC6A4 (gene 6532), sequence (P31645 whole entry, looked up): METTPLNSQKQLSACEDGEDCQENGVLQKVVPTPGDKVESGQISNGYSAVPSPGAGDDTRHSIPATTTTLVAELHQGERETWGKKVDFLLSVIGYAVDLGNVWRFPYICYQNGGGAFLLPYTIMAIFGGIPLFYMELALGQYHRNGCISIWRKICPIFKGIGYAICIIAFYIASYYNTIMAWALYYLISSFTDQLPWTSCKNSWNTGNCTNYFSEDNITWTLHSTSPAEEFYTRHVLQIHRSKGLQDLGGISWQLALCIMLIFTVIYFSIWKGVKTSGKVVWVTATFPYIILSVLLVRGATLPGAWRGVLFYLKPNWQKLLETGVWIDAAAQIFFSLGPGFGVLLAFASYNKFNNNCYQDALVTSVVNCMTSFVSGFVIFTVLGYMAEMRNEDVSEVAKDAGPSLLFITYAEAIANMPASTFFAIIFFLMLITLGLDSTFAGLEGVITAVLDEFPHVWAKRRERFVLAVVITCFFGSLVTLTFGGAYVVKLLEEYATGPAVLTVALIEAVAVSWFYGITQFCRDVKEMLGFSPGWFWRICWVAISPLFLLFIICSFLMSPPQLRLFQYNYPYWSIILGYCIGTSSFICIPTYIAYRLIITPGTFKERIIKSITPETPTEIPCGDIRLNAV
# How it was run: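 Radioligand binding to native SERT in human platelet membranes, read by filter-based scintillation counting 1 h after dosing. Primary screen in duplicate at 25 uM; actives followed up in concentration series; loss of signal versus DMSO baseline.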
# [7] = molecular target: Agonist Androgen Response Element (ARE), AR (gene 367) (UniProt P10275); experiment: OT_AR_ARELUC_AG_1440: Odyssey Thera (OT) 24-hour CHO-K1 Luciferase Assay for Agonist Androgen Response Element (ARE) (AID 2283379)
# Agonist Androgen Response Element (ARE), AR (gene 367), sequence (P10275 whole entry, looked up): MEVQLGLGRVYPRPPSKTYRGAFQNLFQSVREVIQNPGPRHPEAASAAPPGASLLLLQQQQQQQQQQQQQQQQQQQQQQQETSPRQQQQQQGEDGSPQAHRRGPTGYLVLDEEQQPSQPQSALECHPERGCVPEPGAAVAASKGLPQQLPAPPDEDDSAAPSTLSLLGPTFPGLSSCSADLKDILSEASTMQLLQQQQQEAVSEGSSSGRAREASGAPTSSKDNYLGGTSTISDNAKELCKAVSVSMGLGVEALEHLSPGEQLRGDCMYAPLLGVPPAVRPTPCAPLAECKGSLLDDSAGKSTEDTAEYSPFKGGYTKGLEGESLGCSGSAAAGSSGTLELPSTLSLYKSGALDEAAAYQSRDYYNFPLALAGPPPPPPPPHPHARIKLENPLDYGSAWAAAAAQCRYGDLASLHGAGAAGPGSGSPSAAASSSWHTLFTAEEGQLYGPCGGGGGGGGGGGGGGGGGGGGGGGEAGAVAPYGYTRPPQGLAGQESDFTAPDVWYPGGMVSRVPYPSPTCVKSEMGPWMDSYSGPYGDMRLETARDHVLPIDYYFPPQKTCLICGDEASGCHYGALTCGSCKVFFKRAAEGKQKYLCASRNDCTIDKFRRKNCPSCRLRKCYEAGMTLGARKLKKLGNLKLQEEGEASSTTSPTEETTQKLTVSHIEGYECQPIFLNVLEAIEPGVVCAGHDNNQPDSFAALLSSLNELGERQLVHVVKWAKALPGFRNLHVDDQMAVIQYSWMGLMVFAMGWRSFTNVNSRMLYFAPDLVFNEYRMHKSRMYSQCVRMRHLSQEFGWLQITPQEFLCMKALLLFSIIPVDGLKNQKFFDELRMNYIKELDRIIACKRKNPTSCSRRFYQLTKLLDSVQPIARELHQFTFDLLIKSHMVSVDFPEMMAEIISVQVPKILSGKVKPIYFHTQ
# How it was run: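 Agonist mode, 24 h exposure in CHO-K1 ARE-luciferase cells; values reflect luminescence induction over vehicle.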
# [8] = molecular target: rat Serotonin Transporter (SERT), Slc6a4 (gene 25553) (UniProt P31652); experiment: NVS_TR_rSERT: NovaScreen (NVS) Transporter Assay for rat Serotonin Transporter (SERT) (AID 2283375)
# rat Serotonin Transporter (SERT), Slc6a4 (gene 25553), sequence (P31652 whole entry, looked up): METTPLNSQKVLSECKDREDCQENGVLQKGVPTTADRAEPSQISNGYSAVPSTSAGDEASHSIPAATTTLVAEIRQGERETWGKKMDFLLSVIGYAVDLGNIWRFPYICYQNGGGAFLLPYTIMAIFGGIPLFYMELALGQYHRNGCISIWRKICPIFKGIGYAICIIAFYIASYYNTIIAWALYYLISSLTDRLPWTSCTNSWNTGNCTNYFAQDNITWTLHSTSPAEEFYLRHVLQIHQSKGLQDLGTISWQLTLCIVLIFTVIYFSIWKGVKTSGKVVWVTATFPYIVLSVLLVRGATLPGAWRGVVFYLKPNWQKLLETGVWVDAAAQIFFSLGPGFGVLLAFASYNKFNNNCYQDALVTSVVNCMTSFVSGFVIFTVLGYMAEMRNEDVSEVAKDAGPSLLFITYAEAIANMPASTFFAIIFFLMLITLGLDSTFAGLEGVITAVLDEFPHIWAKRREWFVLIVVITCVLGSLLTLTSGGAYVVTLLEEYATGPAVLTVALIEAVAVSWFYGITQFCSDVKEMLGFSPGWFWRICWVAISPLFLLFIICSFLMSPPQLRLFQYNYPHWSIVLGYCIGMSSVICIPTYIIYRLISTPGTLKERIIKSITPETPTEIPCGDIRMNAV
# How it was run: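 Radioligand displacement, filter scintillation readout; rat forebrain membrane prep, 1 h post-dose. Single-conc 25 uM duplicate screen, then concentration-response on actives. Loss of signal vs DMSO baseline.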
# [9] = system: rat Norepinephrine Transporter (NET), gene 83511; experiment: NVS_TR_rNET: NovaScreen (NVS) Transporter Assay for rat Norepinephrine Transporter (NET) (AID 2283373)
# Method: NVS_TR_rNET is a biochemical, single-readout assay that uses extracted gene-proteins from Rat forebrain membranes in a tissue-based cell-free assay. Measurements were taken 1 hour after chemical dosing in a 48-well plate.NVS_TR_rNET is one of one assay component(s) measured or calculated from the NVS_TR_rNET assay. It is designed to make measurements of radioligand binding, a form of binding reporter, as detected with scintillation counting signals by Filter-based radiodetection technology.Data from the assay component NVS_TR_rNET was analyzed into 1 assay endpoint. This assay endpoint, NVS_TR_rNET, was analyzed in the positive analysis fitting direction relative to DMSO as the negative control and baseline of activity. Using a type of binding reporter, loss-of-signal activity can be used to understand changes in the binding as they relate to the gene Slc6a2. Furthermore, this assay endpoint can be referred to as a primary readout, because the performed assay has only produced 1 assay endpoint. To generalize the intended target to other relatable targets, this assay endpoint is annotated to the transporter intended target family, where the subfamily is neurotransmitter transporter.
# Binding assays used specific radioligands (tritiated, iodinated) with non-radioactive competitive displacement ligands in agonist or antagonist protocols (as indicated) and various reference compounds and inhibitors to titrate specific binding to receptors and transporters. Most enzyme assays (CYPs, kinases, phosphatases, proteases, HDACs) used recombinant protein and specific substrates (fluorescence mostly, some colorimetric and radioactive) and inhibitors, followed by a biochemical separation of substrate and product. All assays for the biochemical HTS were initially run in duplicate at a single concentration (10 uM for CYP450 assays and 25 uM for all others). […] Each assay was run with positive and negative controls, and concurrent controls on every plate. The follow-up (secondary) screen tested active chemical-pairs in concentration series, as well as a few additional assays not tested in the primary screen, some selected negative inactives, and several cases re-run in the concentration series for confirmatory purposes.
# [10] = molecular target: mouse Estrogen Receptor alpha (Era), Esr1 (gene 13982) (UniProt P19785); experiment: NVS_NR_mERa: NovaScreen (NVS) Nuclear Receptor Binding Assay for mouse Estrogen Receptor alpha (Era) (AID 2283378);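 further: hit means loss of bound radioligand signal relative to DMSO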
# Method: NVS_NR_mERa is a biochemical, single-readout assay that uses extracted gene-proteins in a cell-free assay. Measurements were taken 18 hours after chemical dosing in a 96-well plate.NVS_NR_mERa is one of one assay component(s) measured or calculated from the NVS_NR_mERa assay. It is designed to make measurements of radioligand binding, a form of binding reporter, as detected with scintillation counting signals by Filter-based radiodetection technology.Data from the assay component NVS_NR_mERa was analyzed into 1 assay endpoint. This assay endpoint, NVS_NR_mERa, was analyzed in the positive analysis fitting direction relative to DMSO as the negative control and baseline of activity. […] Furthermore, this assay endpoint can be referred to as a primary readout, because the performed assay has only produced 1 assay endpoint. […]
# Binding assays used specific radioligands (tritiated, iodinated) with non-radioactive competitive displacement ligands in agonist or antagonist protocols (as indicated) and various reference compounds and inhibitors to titrate specific binding to receptors and transporters. Most enzyme assays (CYPs, kinases, phosphatases, proteases, HDACs) used recombinant protein and specific substrates (fluorescence mostly, some colorimetric and radioactive) and inhibitors, followed by a biochemical separation of substrate and product. […]
smiles,measurement,setting,value
CC/C(=C\C(=N/O)C(N)=O)C(C)[N+](=O)[O-] (centres undefined),outcome,[1],inactive
same,outcome,[2],inactive
same,outcome,[3],inactive
same,outcome,[4],inactive
CCCC(=O)OCC,outcome,[1],inactive
same,outcome,[2],inactive
same,outcome,[3],inactive
same,outcome,[4],inactive
CCc1cc(SCc2sc(-c3ccc(C(F)(F)F)cc3)nc2CN2CCN(c3ccc(OC)cc3)CC2)ccc1OCC(=O)O,AC50,[1],13.9 µM (active)
same,AC50,[5],4.89 µM (active)
same,outcome,[2],inactive
COCCOc1cc2cc(C(=O)NC3CCN(C(C)C)CC3)n(CC(=O)Nc3ccc(Cl)cn3)c2cn1,AC50,[6],15.4 µM (active)
same,AC50,[5],5.89 µM (active)
same,AC50,[2],58 µM (active)
Oc1ccc2c(c1)-c1ccccc1C2,AC50,[1],10.9 µM (active)
same,AC50,[5],9.7 µM (active)
same,outcome,[7],inactive
same,AC50,[2],11 µM (active)
CNS(=O)(=O)c1cc(C(=O)N2CCC(CCN3C4CCC3CC(n3c(C)nc5ccccc53)C4)(c3cccc(F)c3)CC2)c(Cl)cc1F (centres undefined),AC50,[1],8.74 µM (active)
same,AC50,[8],8.93 µM (active)
same,AC50,[5],2.25 µM (active)
same,outcome,[7],inactive
same,outcome,[2],inactive
Nc1ccc(Nc2ccccc2)cc1,AC50,[1],7.42 µM (active)
same,AC50,[5],6.87 µM (active)
same,outcome,[3],inactive
same,outcome,[4],inactive
O=C1CCC(N2C(=O)c3ccccc3C2=O)C(=O)N1 (centres undefined),outcome,[5],inactive
same,outcome,[2],inactive
CCOC(=O)c1ccc(C2CCC(NC[C@H](O)COc3ccc(O)c(NS(C)(=O)=O)c3)CC2)cc1 (some centres undefined),AC50,[6],14.9 µM (active)
same,AC50,[9],7.29 µM (active)
same,AC50,[1],0.321 µM (active)
same,AC50,[8],1.71 µM (active)
same,AC50,[5],1.01 µM (active)
CCn1nc(Cc2ccccc2)cc1C1CCN(C[C@H]2C[C@H](N(C)[C@@H](C(=O)O)C(C)C)C[C@@H]2c2cccc(F)c2)CC1,AC50,[1],9.06 µM (active)
same,AC50,[5],11 µM (active)
same,outcome,[2],inactive
same,outcome,[3],inactive
same,outcome,[4],inactive
CCCCCCc1ccc(O)cc1O,AC50,[1],10 µM (active)
same,outcome,[8],inactive
same,AC50,[5],12.8 µM (active)
same,outcome,[7],inactive
CCOc1cccc(-n2cc(C(=O)N3CCN(c4cc(C(=O)O)c5ccccc5c4)CC3)nc2-c2ccc(C)cc2)c1,AC50,[6],34.2 µM (active)
same,AC50,[1],8.21 µM (active)
same,AC50,[8],14.7 µM (active)
same,AC50,[5],13.7 µM (active)
same,outcome,[7],inactive
same,outcome,[2],inactive
CCOC(=O)COc1ccc2c(c1)CC(NCC(O)c1cccc(Cl)c1)CC2 (centres undefined),outcome,[6],inactive
same,outcome,[9],inactive
same,AC50,[1],0.124 µM (active)
same,AC50,[8],4.63 µM (active)
same,AC50,[5],0.312 µM (active)
same,AC50,[3],69.3 µM (active)
same,outcome,[4],inactive
Fc1ccccc1[C@@H](F)COC1CCC(Nc2ncnc3[nH]ncc23)CC1 (some centres undefined),AC50,[8],2.48 µM (active)
same,outcome,[7],inactive
same,outcome,[2],inactive
CC(C)CCO,outcome,[1],inactive
same,outcome,[2],inactive
same,outcome,[3],inactive
same,outcome,[4],inactive
CNCc1ccc(NC(=O)c2c[nH]c3c2C(=O)CCC3)cc1,AC50,[1],13.8 µM (active)
same,AC50,[8],25 µM (active)
same,outcome,[2],inactive
O=C(O)CC(O)C(=O)O (centres undefined),AC50,[1],4.96 µM (active)
same,outcome,[2],inactive
O=c1[nH]c2ccc(S(=O)CCN3CCC(Cc4ccc(F)cc4)CC3)cc2o1 (centres undefined),AC50,[1],3.16 µM (active)
same,AC50,[8],0.403 µM (active)
same,AC50,[5],2.28 µM (active)
same,outcome,[2],inactive
same,outcome,[3],inactive
same,outcome,[4],inactive
CCC(C)(C)C(=O)O[C@H]1C[C@@H](C)C=C2C=C[C@H](C)[C@H](CC[C@@H]3C[C@@H](O)CC(=O)O3)[C@H]21,AC50,[1],25 µM (active)
same,outcome,[5],inactive
same,outcome,[2],inactive
same,outcome,[3],inactive
same,outcome,[4],inactive
CC(C)CCCCCCCOC(=O)CCCCC(=O)OCCCCCCCC(C)C,AC50,[1],25 µM (active)
same,outcome,[5],inactive
CCCN(C1CCN(C(=O)C2CCNCC2)CC1)[C@@H]1CCc2ccc(OC)cc2C1,AC50,[6],10.3 µM (active)
same,AC50,[8],3.7 µM (active)
same,outcome,[7],inactive
same,AC50,[2],59.7 µM (active)
COc1cccc(-c2ccc(/C=C\CN3CCCCCC3)cc2Cl)c1,AC50,[9],9.83 µM (active)
same,AC50,[1],5.87 µM (active)
same,outcome,[8],inactive
same,AC50,[5],2.67 µM (active)
same,outcome,[10],inactive
same,outcome,[2],inactive
same,outcome,[3],inactive
same,outcome,[4],inactive
CC[C@H]1CC[C@H](NCc2cc3c(cc2OC)[C@H]2C[C@H]2C(=O)N3C)[C@H](c2ccccc2)N1,AC50,[9],25 µM (active)
same,AC50,[5],11.3 µM (active)
same,outcome,[2],inactive
same,outcome,[3],inactive
same,outcome,[4],inactive
COCCOCCOCCOC,outcome,[8],inactive
same,outcome,[2],inactive
CC(=O)OCCC(C)C,outcome,[1],inactive
same,outcome,[5],inactive
same,outcome,[2],inactive
O=C(OC[C@H]1O[C@@H](OC(=O)c2cc(O)c(O)c(OC(=O)c3cc(O)c(O)c(O)c3)c2)[C@H](OC(=O)c2cc(O)c(O)c(OC(=O)c3cc(O)c(O)c(O)c3)c2)[C@@H](OC(=O)c2cc(O)c(O)c(OC(=O)c3cc(O)c(O)c(O)c3)c2)[C@@H]1OC(=O)c1cc(O)c(O)c(OC(=O)c2cc(O)c(O)c(O)c2)c1)c1cc(O)c(O)c(OC(=O)c2cc(O)c(O)c(O)c2)c1,AC50,[1],2.65 µM (active)
